Tau FP inhib: qHTS for Inhibitors of Tau Fibril Formation, Fluorescence Polarization; K18 P301L tau heparin fibrillization, Alexa594 FP, 6 h; 280,000 tested, 0.39% active; Potency, µM (series often up to 57.7 µM), for inactives: top-dose activity, negative = inhibition, usual class: inhibitors; further: potency means the concentration at half of the fitted maximal effect; nearly all actives have a fitted effect of over 55% in size
Target sequence (P10636 561-689 P618L limits assumed): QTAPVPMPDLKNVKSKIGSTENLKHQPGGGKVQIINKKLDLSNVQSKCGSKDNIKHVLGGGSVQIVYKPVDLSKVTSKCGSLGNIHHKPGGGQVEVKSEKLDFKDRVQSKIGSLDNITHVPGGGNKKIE
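Read-out: fluorescence polarization of Alexa 594-labeled tau (0.24 uM), 555 nm excitation, 632 nm emission. Mixtures held 15 uM unlabeled K18 P301L, compound and 20 uM heparin, pH 7 acetate buffer, incubated 6 hr at 37 C.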
Tau ThT inhib: qHTS for Inhibitors of Tau Fibril Formation, Thioflavin T Binding; recombinant tau K18 P301L, heparin-induced fibrillization, ThT fluorescence; Potency, µM (top dose mostly 57.4 µM), inactives show at the highest dose activity, negative = inhibition, actives largely listed as inhibitors; 270,000 tested, 2.1% active; further: potency means the concentration at half of the fitted maximal effect; nearly all actives have a fitted effect of over 55% in size
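Tau K18 P301L fragment (15 uM unlabeled plus 0.24 uM Alexa 594-labeled) in 100 mM sodium acetate pH 7 with compound, fibrillization induced by 20 uM heparin for 6 hr at 37 C. Thioflavin T (30 uM) added, fluorescence read after 1 hr (ex 450, em 510 nm).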
Coupling enz: qHTS Assay for Inhibitors of Fructose-1,6-bisphosphate Aldolase from Giardia Lamblia: Coupling assay counterscreen; coupling enzyme system counterscreen, AmpLite Red fluorescence; activity change, negative = inhibition, % at 58.2 µM, hits read low; 290,000 tested, 0.67% active; in the data active means activity change below about -30%
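Coupling enzymes only (glyceraldehyde-3-phosphate) + compound, at 57.5 uM final, 10 min RT; add substrate/coupling/AmpLite Red mix, 20 min RT; fluorescence ex 525/em 598 nm. Actives flag coupling-system interference.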
Sfp inh: qHTS Assay for Inhibitors of Bacillus subtilis Sfp phosphopantetheinyl transferase (PPTase); Biochemical Sfp PPTase activity, qHTS; Potency, µM, without a hit: largest response in the series, negative = inhibition, most hits filed as inhibitors; 310,000 tested, 3.5% active; AID 1490, 2009;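 further: the enzyme is Sfp with the accession as filed and its product quenches rhodamine fluorescence; potency means the concentration at half of the fitted maximal effect; 0% = enzyme reaction without inhibitor and -100% = no enzyme wells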
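Buffer: 50 mM Hepes-Na pH 7.6, 10 mM MgCl2, 0.01% Nonidet P-40, 0.01% BSA. Enzyme 15 nM, pre-exposed to compound 15 min; substrates then added and fluorescence change tracked over 30 min.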
Tau fluor cs: Counterscreen qHTS for Inhibitors of Tau Fibril Formation, Fluorescence Polarization. tau K18 P301L (four-repeat tau fragment) Alexa594 fluorescence, heparin fibrillization. Potency, µM (top dose mostly 57.7 µM), without a hit: at the top dose activity change, negative = decrease. 280,000 tested, 0.93% active. AID 1463, 2008; further: potency means the concentration at half of the fitted maximal effect; nearly all actives have a fitted effect of over 55% in size
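Human K18 P301L tau (15 uM unlabeled plus 0.24 uM Alexa 594-labeled, final) in 100 mM sodium acetate pH 7 was mixed with compound and 20 uM heparin and incubated 6 hr at 37 C.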
Numbers without * were called inactive; ! = not active in a repeat; [ ] = remark or other dose. In the library only some 5.2% were active in any assay of this set; here they are far more common. Unless noted, the call rests on the fitted dose curve; in most records, active means well fitted curve in the direction sought with a large enough effect; inconclusive means small, poorly fitted or top-dose-only effect, or another doubt; inactive means no such curve, though single readings can be large; an effect the other way counts as inactive or inconclusive. Unless noted, on the % scale 0 is the no-effect control and ±100 the full control effect.

COc1ccccc1C(=O)NN1C(=O)/C(=C/c2cccn2C)SC1=S was read as Tau FP inhib -16%, Tau ThT inhib inconclusive, Coupling enz -4, Sfp inh 6% and Tau fluor cs inconclusive.
CC(C)[N+]1(C)[C@@H]2CC[C@H]1CC(OC(=O)[C@@H](CO)c1ccccc1)C2 (stereo partly specified) was read as Tau FP inhib 1%, Tau ThT inhib -8%, Coupling enz 1, Sfp inh 13% and Tau fluor cs -6%.
Cn1c(CNc2ccc(O)cc2)nc2ccccc21 was read as Coupling enz 0 and Sfp inh 79µM*.
For CCN1/C(=C2\C(=O)N(C)C(=S)N2C)C=Cc2cc(C)ccc21 the results were Tau FP inhib -10%, Tau ThT inhib inconclusive, Coupling enz -6, Sfp inh 45µM* and Tau fluor cs -20%.
Screening CN(C)c1ccc(/C=N/NC(=O)COc2ccccc2)cc1 returned Tau FP inhib -1%, Tau ThT inhib inconclusive, Coupling enz 1, Sfp inh 3% and Tau fluor cs -17%.
For Cc1[nH]c2ccccc2c1SCCNC(=O)c1ccc(S(=O)(=O)N2CCCC2)cc1 the results were Tau FP inhib 6%, Tau ThT inhib -15%, Coupling enz -2, Sfp inh 5% and Tau fluor cs 16µM*[quencher].
Screening Nc1nnnn1CC(=O)N/N=C/c1ccccn1 returned Tau FP inhib -12%, Tau ThT inhib -13%, Coupling enz -2, Sfp inh 35µM* and Tau fluor cs -11%.
For Nc1c(-c2nc(-c3ccccc3Cl)no2)nnn1-c1ccccc1F the results were Tau FP inhib 4%, Tau ThT inhib 10% and Tau fluor cs 0%.
`COc1cc(CN2CCN(Cc3ccc(C(F)(F)F)cc3)CC2)cc(OC)c1OC` gave Coupling enz -4 and Sfp inh 20µM*.
Screening Cc1cccc(-c2cc3nc4c(c(N5CCOCC5)n3n2)CCCC4)c1 returned Tau FP inhib -1%, Tau ThT inhib inconclusive, Coupling enz 4, Sfp inh inconclusive and Tau fluor cs -10%.
`COc1ccc(N2C3=C(CC4=C2CCCC4=O)C(=O)CCC3)cc1` gave Tau FP inhib inconclusive, Tau ThT inhib inconclusive, Coupling enz 4, Sfp inh -2% and Tau fluor cs -30%.
`CCCCCNC(=O)c1ccc2c(=O)n(CCCN3CCCC3=O)c(=S)[nH]c2c1` gave Tau FP inhib -7%, Tau ThT inhib -3%, Coupling enz 0, Sfp inh -14% and Tau fluor cs -10%.
`CC1Cc2cc(S(=O)(=O)NCc3ccc(N(C)C)cc3)ccc2N1C(=O)C1CCC1` (stereo unspecified) gave Tau FP inhib 5%, Tau ThT inhib -12% and Tau fluor cs -20%.
`COc1ccc(C)cc1NC(=O)CSc1nnc(COc2ccc(Cl)cc2)n1Cc1ccco1` gave Tau FP inhib 5%, Tau ThT inhib inconclusive, Coupling enz 3, Sfp inh inconclusive and Tau fluor cs -20%.
For Cc1ccc(C(C)C)c(OCc2ccc(-c3nnco3)cc2)c1 the results were Tau FP inhib 3%, Tau ThT inhib inconclusive, Coupling enz 0, Sfp inh 50µM* and Tau fluor cs -13%.
For CN(C)c1ccc(N2C(=O)CC(Nc3ccc(N4CCOCC4)cc3)C2=O)cc1 (stereo unspecified) the results were Tau FP inhib 0%, Tau ThT inhib 14µM*, Coupling enz 3, Sfp inh -9% and Tau fluor cs -15%.
For O=C(O)CCc1ccc(-c2cccs2)n1-c1ccc(C(=O)O)cc1 the results were Tau FP inhib -2%, Tau ThT inhib inconclusive, Coupling enz 13, Sfp inh 28µM* and Tau fluor cs -12%.
`Nc1nc(O)c2ncn([C@H]3CC[C@@H](CO)O3)c2n1` gave Tau FP inhib -6%, Tau ThT inhib -7%, Coupling enz 4, Sfp inh 23% and Tau fluor cs -5%.
For Cc1cc2oc(C(=O)Nc3sc4c(c3C(=O)NCC3CCCO3)CCC4)cc(=O)c2cc1C (stereo unspecified) the results were Tau FP inhib 3%, Tau ThT inhib inconclusive and Tau fluor cs -12%.
Cc1ccc(-n2nc(C(=O)N(C)c3ccccc3Cl)c3c4ccccc4n(C)c3c2=O)cc1 was read as Tau FP inhib inconclusive, Tau ThT inhib -4% and Tau fluor cs -14%.
Screening O=C(c1ccccc1)c1ccccc1C(=O)c1ccccc1 returned Tau FP inhib -8%, Tau ThT inhib 1%, Coupling enz -7, Sfp inh 15% and Tau fluor cs -7%.
Screening CCN1CCN(Cc2ccc(NC(=O)c3ccc(C)c(NC(=O)C(=O)c4c[nH]c5ccccc45)c3)cc2C(F)(F)F)CC1 returned Tau FP inhib inconclusive, Tau ThT inhib -14%, Coupling enz -2, Sfp inh 50µM* and Tau fluor cs -24%.
`[O-]c1c[n+](-c2ccc(-[n+]3cc([O-])on3)cc2)no1` gave Tau FP inhib 5%, Tau ThT inhib inconclusive, Coupling enz -24, Sfp inh 56µM* and Tau fluor cs -14%.
For CCOc1ccc(C(C)=O)cc1N1C(=O)C2C3C=CC(C3=C(C)C)C2C1=O (stereo unspecified) the results were Tau FP inhib -2%, Tau ThT inhib -4%, Coupling enz 4, Sfp inh 45µM* and Tau fluor cs -1%.
Screening Cc1ccc(-c2noc(CNC(=O)c3ccc(Br)o3)n2)cc1 returned Tau FP inhib -19%, Tau ThT inhib -16% and Tau fluor cs inconclusive.
